# From PubChem BioAssay AID1159580 (chemical genetic matrix, 2015)
# About 2,000 (36%) of roughly 5,500 compounds were called active. About 18% were inconclusive and are not listed. This is one part of the list. A number with no mark means an inactive call. Cut-off read from the data, not from the text of the source: active = normalized growth mostly below about 0.91 (no sharp cut-off); inconclusive = no clear call, values can overlap the other calls; inactive = mostly above about 0.92.
# Assay: chemical genetic growth profiling, strain panel (AID 1159580);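 note: tested at 20 µM; growth read once vehicle control cultures reached saturation at 30 °C; 1 = growth at the plate median or of vehicle wells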
# Settings: growth OD
structure (smiles),measurement,setting,value
CC(C)N(C(=O)CCl)c1ccccc1,normalized growth,"S. cerevisiae deletion strains, locus YJR043C, strain POL32, stronger effect = lower value",1.03
same,normalized growth,"S. cerevisiae deletion strains, locus YJR075W, strain HOC1, stronger effect = lower value",1.04
same,normalized growth,"S. cerevisiae deletion strains, locus YKL009W, strain mrt4, stronger effect = lower value",1.02
same,normalized growth,"S. cerevisiae deletion strains, locus YKL068W, stronger effect = lower value",1.04
same,normalized growth,"S. cerevisiae deletion strains, locus YKL085W, strain MDH1 (second series), stronger effect = lower value",1.03
same,normalized growth,"S. cerevisiae deletion strains, locus YKL085W, strain MDH1, stronger effect = lower value",1.03
same,normalized growth,"S. cerevisiae deletion strains, locus YKL160W, strain elf1, stronger effect = lower value",0.974
same,normalized growth,"S. cerevisiae deletion strains, locus YKL190W, strain CNB1, stronger effect = lower value",1.03
same,normalized growth,"S. cerevisiae deletion strains, locus YKR001C, strain vps1, stronger effect = lower value",1.07
same,normalized growth,"S. cerevisiae deletion strains, locus YKR026C, strain gcn3, stronger effect = lower value",1.01
same,normalized growth,"S. cerevisiae deletion strains, locus YKR091W, strain srl3, stronger effect = lower value",1.01
same,normalized growth,"S. cerevisiae deletion strains, locus YLL001W, strain dnm1, stronger effect = lower value",0.992
same,normalized growth,"S. cerevisiae deletion strains, locus YLL026W, stronger effect = lower value",1.01
same,normalized growth,"S. cerevisiae deletion strains, locus YLL041C, strain sdh2, stronger effect = lower value",1.02
same,normalized growth,"S. cerevisiae deletion strains, locus YLR027C, strain aat2, stronger effect = lower value",1.01
same,normalized growth,"S. cerevisiae deletion strains, locus YLR039C, strain RIC1, stronger effect = lower value",1.2
same,normalized growth,"S. cerevisiae deletion strains, locus YLR058C, strain SHM2, stronger effect = lower value",1.03
same,normalized growth,"S. cerevisiae deletion strains, locus YLR102C, strain apc9, stronger effect = lower value",1
same,normalized growth,"S. cerevisiae deletion strains, locus YLR221C, strain rsa3, stronger effect = lower value",1
same,normalized growth,"S. cerevisiae deletion strains, locus YLR258W, strain gsy2, stronger effect = lower value",0.978
same,normalized growth,"S. cerevisiae deletion strains, locus YLR262C, strain YPT6 (second series), stronger effect = lower value",1.14
same,normalized growth,"S. cerevisiae deletion strains, locus YLR262C, strain YPT6, stronger effect = lower value",1.21
same,normalized growth,"S. cerevisiae deletion strains, locus YLR268W, strain sec22, stronger effect = lower value",1.02
same,normalized growth,"S. cerevisiae deletion strains, locus YLR320W, strain mms22, stronger effect = lower value",0.97
same,normalized growth,"S. cerevisiae deletion strains, locus YLR330W, strain CHS5, stronger effect = lower value",1.02
same,normalized growth,"S. cerevisiae deletion strains, locus YLR342W, strain FKS1 (second series), stronger effect = lower value",0.989
same,normalized growth,"S. cerevisiae deletion strains, locus YLR342W, strain FKS1, stronger effect = lower value",1.03
same,normalized growth,"S. cerevisiae deletion strains, locus YLR357W, strain rsc2, stronger effect = lower value",1.18 [resistant] (active)
same,normalized growth,"S. cerevisiae deletion strains, locus YLR370C, strain arc18, stronger effect = lower value",1.03
same,normalized growth,"S. cerevisiae deletion strains, locus YLR371W, strain rom2, stronger effect = lower value",1.01
same,normalized growth,"S. cerevisiae deletion strains, locus YLR384C, strain iki3, stronger effect = lower value",1.01
same,normalized growth,"S. cerevisiae deletion strains, locus YLR418C, strain cdc73, stronger effect = lower value",0.798 (active)
same,normalized growth,"S. cerevisiae deletion strains, locus YML016C, strain PPZ1, stronger effect = lower value",0.996
same,normalized growth,"S. cerevisiae deletion strains, locus YML032C, strain rad52, stronger effect = lower value",1.01
same,normalized growth,"S. cerevisiae deletion strains, locus YML120C, strain ndi1, stronger effect = lower value",0.986
same,normalized growth,"S. cerevisiae deletion strains, locus YML124C, strain tub3, stronger effect = lower value",1.02
same,normalized growth,"S. cerevisiae deletion strains, locus YMR058W, strain fet3, stronger effect = lower value",1
same,normalized growth,"S. cerevisiae deletion strains, locus YMR078C, strain ctf18, stronger effect = lower value",1.01
same,normalized growth,"S. cerevisiae deletion strains, locus YMR125W, strain sto1, stronger effect = lower value",1.16 [resistant] (active)
same,normalized growth,"S. cerevisiae deletion strains, locus YMR129W, stronger effect = lower value",1.01
same,normalized growth,"S. cerevisiae deletion strains, locus YMR205C, strain PFK2, stronger effect = lower value",0.919
same,normalized growth,"S. cerevisiae deletion strains, locus YMR223W, strain ubp8, stronger effect = lower value",1.02
same,normalized growth,"S. cerevisiae deletion strains, locus YMR231W, strain pep5, stronger effect = lower value",0.992
same,normalized growth,"S. cerevisiae deletion strains, locus YMR263W, strain SAP30, stronger effect = lower value",1.04
same,normalized growth,"S. cerevisiae deletion strains, locus YMR307W, strain GAS1, stronger effect = lower value",0.99
same,normalized growth,"S. cerevisiae deletion strains, locus YNL067W, strain RPL9B, stronger effect = lower value",1.04
same,normalized growth,"S. cerevisiae deletion strains, locus YNL071W, strain lat1, stronger effect = lower value",0.922
same,normalized growth,"S. cerevisiae deletion strains, locus YNL128W, strain TEP1, stronger effect = lower value",1.03
same,normalized growth,"S. cerevisiae deletion strains, locus YNL153C, strain GIM3, stronger effect = lower value",1.03
same,normalized growth,"S. cerevisiae deletion strains, locus YNL209W, strain ssb2, stronger effect = lower value",1.01
same,normalized growth,"S. cerevisiae deletion strains, locus YNL233W, strain BNI4, stronger effect = lower value",1.03
same,normalized growth,"S. cerevisiae deletion strains, locus YNL248C, strain rpa49, stronger effect = lower value",0.992
same,normalized growth,"S. cerevisiae deletion strains, locus YNL250W, strain rad50, stronger effect = lower value",1.03
same,normalized growth,"S. cerevisiae deletion strains, locus YNL271C, strain bni1, stronger effect = lower value",1.02
same,normalized growth,"S. cerevisiae deletion strains, locus YNL298W, strain CLA4, stronger effect = lower value",1.03
same,normalized growth,"S. cerevisiae deletion strains, locus YNL307C, strain MCK1, stronger effect = lower value",0.981
same,normalized growth,"S. cerevisiae deletion strains, locus YNL322C, strain KRE1 (second series), stronger effect = lower value",1.04
same,normalized growth,"S. cerevisiae deletion strains, locus YNL322C, strain KRE1, stronger effect = lower value",1.04
same,normalized growth,"S. cerevisiae deletion strains, locus YNR049C, strain mso1, stronger effect = lower value",1.02
same,normalized growth,"S. cerevisiae deletion strains, locus YNR052C, strain pop2, stronger effect = lower value",1.02
same,normalized growth,"S. cerevisiae deletion strains, locus YOL006C, strain TOP1, stronger effect = lower value",1
same,normalized growth,"S. cerevisiae deletion strains, locus YOL012C, strain htz1",0.89
same,normalized growth,"S. cerevisiae deletion strains, locus YOL147C, strain pex11, stronger effect = lower value",1
same,normalized growth,"S. cerevisiae deletion strains, locus YOR001W, strain rrp6, stronger effect = lower value",0.983
same,normalized growth,"S. cerevisiae deletion strains, locus YOR061W, strain CKA2, stronger effect = lower value",1.03
same,normalized growth,"S. cerevisiae deletion strains, locus YOR069W, strain VPS5, stronger effect = lower value",1.01
same,normalized growth,"S. cerevisiae deletion strains, locus YOR070C, strain gyp1, stronger effect = lower value",1.01
same,normalized growth,"S. cerevisiae deletion strains, locus YOR080W, strain dia2, stronger effect = lower value",1.03
same,normalized growth,"S. cerevisiae deletion strains, locus YOR083W, strain WHI5, stronger effect = lower value",0.976
same,normalized growth,"S. cerevisiae deletion strains, locus YOR106W, strain vam3, stronger effect = lower value",0.958
same,normalized growth,"S. cerevisiae deletion strains, locus YOR136W, strain idh2, stronger effect = lower value",1
same,normalized growth,"S. cerevisiae deletion strains, locus YOR144C, strain elg1, stronger effect = lower value",1.02
same,normalized growth,"S. cerevisiae deletion strains, locus YOR184W, strain ser1, stronger effect = lower value",1
same,normalized growth,"S. cerevisiae deletion strains, locus YOR265W, strain rbl2, stronger effect = lower value",1.04
same,normalized growth,"S. cerevisiae deletion strains, locus YOR270C, strain vph1, stronger effect = lower value",0.865
same,normalized growth,"S. cerevisiae deletion strains, locus YOR290C, strain snf2, stronger effect = lower value",0.928
same,normalized growth,"S. cerevisiae deletion strains, locus YOR316C, strain cot1, stronger effect = lower value",1.01
same,normalized growth,"S. cerevisiae deletion strains, locus YPL051W, strain arl3, stronger effect = lower value",0.987
same,normalized growth,"S. cerevisiae deletion strains, locus YPL055C, strain LGE1, stronger effect = lower value",1.03
same,normalized growth,"S. cerevisiae deletion strains, locus YPL078C, strain atp4, stronger effect = lower value",0.973
same,normalized growth,"S. cerevisiae deletion strains, locus YPL106C, strain sse1, stronger effect = lower value",1.14
same,normalized growth,"S. cerevisiae deletion strains, locus YPL240C, strain hsp82, stronger effect = lower value",1
same,normalized growth,"S. cerevisiae deletion strains, locus YPL241C, strain CIN2, stronger effect = lower value",1.02
same,normalized growth,"S. cerevisiae deletion strains, locus YPR119W, strain clb2, stronger effect = lower value",1.01
same,normalized growth,"S. cerevisiae deletion strains, locus YPR141C, strain kar3, stronger effect = lower value",1.03
same,normalized growth,"S. cerevisiae deletion strains, locus YPR163C, strain tif3, stronger effect = lower value",1.03
same,normalized growth,"S. cerevisiae deletion strains, locus YPR167C, strain met16, stronger effect = lower value",1.02
same,normalized growth,"S. cerevisiae deletion strains, strain wtn01, stronger effect = lower value",1.02
same,normalized growth,"S. cerevisiae strains, strain wild type, stronger effect = lower value",1.03
